Rows were chosen to be rich in hits. Some 0.93% of all compounds tested hit in one or more screens of this group.
CIT2 TOR yeast – modulators of TOR pathway CIT2-GFP in S. cerevisiae | S. cerevisiae CIT2-GFP strain, flow cytometry, 3 h; 100 means same as DMSO wells | AID 2029 | 0.065% of 320,000 active | GFP response vs DMSO, % at 10 µM;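 active means GFP response relative to DMSO above a set limit, near the screen mean plus 3 SD, cut at about 150% in these data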;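 further: ratio of well median GFP fluorescence to mean of DMSO wells on the plate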
RPL19A TOR yeast – yeast TOR pathway RPL19A-GFP modulation; 0.3% of 330,000 active; percent response vs DMSO, % at 10 µM; S. cerevisiae RPL19A-GFP strain, flow cytometry, 3 h; active compounds read low;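 active means percent response vs DMSO below 50%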;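 further: median channel GFP fluorescence of the barcoded RPL19A-GFP strain; lower means less RPL19A-GFP as with rapamycin TOR inhibition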
LAP4 TOR yeast – modulators of TOR pathway LAP4-GFP in S. cerevisiae; S. cerevisiae LAP4-GFP multiplex, flow cytometry GFP, 3 h; median GFP as percent of DMSO wells; 0.34% of 320,000 active; GFP response vs DMSO, % at 10 µM;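 active means GFP response vs DMSO above a set limit, about the screen mean plus 3 SD, cut at about 150% in these data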
AGP1-GFP MLPCN – alters AGP1-GFP fluorescence in TOR pathway yeast screen. S. cerevisiae AGP1-GFP multiplex flow cytometry, 3 h; GFP as percent of DMSO wells. GFP response vs DMSO, % at 10 µM. 0.02% of 320,000 active;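 active means GFP response relative to DMSO above a set limit, near screen average plus 3 SD, cut at about 150% in these data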;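 further: median GFP channel fluorescence of the gated AGP1 strain per well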
MEP2-GFP yeast – yeast TOR pathway MEP2-GFP modulation; GFP response vs DMSO, % at 10 µM; AID 2016; 0.51% of 330,000 active; S. cerevisiae MEP2-GFP strain, flow cytometry GFP, 3 h; 100% = DMSO control level;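 active means GFP response versus DMSO above a set limit, roughly screen mean plus 3 SD, cut at about 180% in these data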;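 further: median GFP fluorescence of the barcode-gated MEP2-GFP cells per well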
LAP4-GFP pick2 – yeast LAP4-GFP modulation, second cherry pick. shares compounds with LAP4 TOR yeast. S. cerevisiae LAP4-GFP strain, flow cytometry GFP, 3 h. GFP response vs DMSO, % at 10 µM. 20% of 590 active. AID 2621;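 active means GFP signal as percent of the solvent control above about 150%, meaning raised reporter expression, limit read from the data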
MEP2-GFP pick2 – second confirmation of modulators of TOR reporter MEP2-GFP in yeast | shares compounds with LAP4 TOR yeast | S. cerevisiae MEP2-GFP strain, flow cytometry GFP, 3 h | GFP response vs DMSO, % at 10 µM | 10% of 590 active | AID 2622;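 active means GFP signal above 150% of the solvent control wells, that is a rise of more than half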;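 further: median channel GFP fluorescence of all gated yeast cells per well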
RPL19A-GFP pick2 – yeast RPL19A-GFP TOR reporter modulation, second cherry pick; shares compounds with LAP4 TOR yeast; 3% of 590 active; GFP response vs DMSO, % at 10 µM; AID 2623; S. cerevisiae RPL19A-GFP strain, flow cytometry GFP, 3 h; active compounds read low; 100% means same as DMSO wells;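 active means under 65% GFP response relative to DMSO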;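 further: median GFP channel fluorescence per well over the all cells gate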
CIT2 GFP CP2 – yeast CIT2-GFP TOR reporter modulation, second cherry pick; shares compounds with LAP4 TOR yeast; GFP response vs DMSO, % at 10 µM; S. cerevisiae CIT2-GFP strain, flow cytometry GFP, 3 h; DMSO control wells read 100%; 8% of 590 active;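 active means GFP response vs DMSO above about 150%, limit read from the data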;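 further: median green fluorescence per well over all gated yeast cells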
AGP1 GFP CP2 – reconfirmed modulator of AGP1-GFP TOR reporter in yeast | S. cerevisiae AGP1-GFP strain, flow cytometry GFP, 3 h | 590 tested, under 10 active | percent response vs DMSO, % at 10 µM | shares compounds with LAP4 TOR yeast;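 active means over 150 percent of DMSO response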;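 further: median GFP channel fluorescence over all cells without mother daughter split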
Yeast autofluor – counter-screen for compound autofluorescence in yeast s288c cells | 610 tested, under 10 active | fluorescence change (kMESF span) at 33 µM | shares compounds with LAP4 TOR yeast | AID 2757 | S. cerevisiae s288c, 520 nm autofluorescence, flow cytometry, 3 h; active compounds read high; zero means same as solvent-only cells;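 active means fluorescence span over the dose series, or activity score, above about 33, limit read from the data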
s288c autofl DR – yeast s288c autofluorescence artifact in dose response | shares compounds with LAP4 TOR yeast | S. cerevisiae s288c parental, compound autofluorescence, flow cytometry, 3 h | fluorescence change (span) at 33 µM | 110 tested, under 10 active;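 active means fluorescence change span, or the activity score built from it, above 25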
TORC1 bypass – wildtype yeast growth loss with TORC1 bypass cells unaffected. growth rating (0-3) at 30 µM. S. cerevisiae BY4741 spot growth rating, 48-72 h; active compounds read low. AID 504456. 120 tested, under 10 active. shares compounds with LAP4 TOR yeast;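 active means growth rating at most 1 for wild type yeast while the TORC1 bypass strain still grows fully, rated 3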
Each line names hits and unclear results; the compound was inactive in the other large screens (follow-up assays come after a bar, where shown); ! = a repeat was not active.

O=C(CNCc1ccccc1Cl)NCc1ccco1	none
Cc1ccc(/C(N)=N/OC(=O)c2ccc(F)cc2)cc1	CIT2 TOR yeast 170 | Yeast autofluor inactive
CSC1=NS(=O)(=O)c2c(C)nn(C)c2S1	LAP4 TOR yeast 154 | Yeast autofluor inactive | s288c autofl DR inactive | TORC1 bypass inactive
O=S(=O)(c1ccccc1)c1ccc(C(F)(F)F)cn1	none (no result: AGP1-GFP MLPCN) | Yeast autofluor inactive
CN(C)c1ncc(CN2CCC(C(=O)Nc3ccc(-n4cccn4)cc3)CC2)s1	none
N#Cc1ccc(N=c2ssnc2Cl)cc1	LAP4 TOR yeast 157.8! | LAP4-GFP pick2 inactive | MEP2-GFP pick2 inactive | RPL19A-GFP pick2 inactive | CIT2 GFP CP2 inactive | AGP1 GFP CP2 inactive | Yeast autofluor inactive
N#Cc1ccc(/C=C/C(=O)c2cccnc2)cc1	none
CCCC(=O)N/C(N)=N/c1nc2ccccc2o1	none
Oc1c(Br)cc(Br)cc1/C=N/c1nccs1	LAP4 TOR yeast 194 | LAP4-GFP pick2 inactive | MEP2-GFP pick2 inactive | RPL19A-GFP pick2 inactive | CIT2 GFP CP2 inactive | AGP1 GFP CP2 inactive
CCC(Oc1ccccc1)C(=O)Nc1ccc(S(=O)(=O)Nc2cnc3ccccc3n2)cc1 (configuration not stated)	none
COc1cc(OC)cc(-c2c(-c3cccs3)c3cc(-c4ccc(CN5CCOCC5)cc4)ccc3n2C)c1	none
CC(C)[C@]1(c2ccccc2)ON(c2ccccc2C(F)(F)F)C1=O	none | LAP4-GFP pick2 inactive | MEP2-GFP pick2 inactive | RPL19A-GFP pick2 inactive | CIT2 GFP CP2 inactive | AGP1 GFP CP2 inactive | Yeast autofluor inactive
O=C(Nc1ccc(NC(=O)c2cc3ccccc3o2)cc1)c1ccc2c(c1)OCCO2	none | Yeast autofluor inactive
Cc1cc(-c2cc(C(=O)NCc3ccccc3)on2)nc(NC2CCCC2)n1	none | LAP4-GFP pick2 inactive | MEP2-GFP pick2 inactive | RPL19A-GFP pick2 inactive | CIT2 GFP CP2 inactive | AGP1 GFP CP2 inactive
CC(C)(C=O)C1=CC(=O)c2ccccc2C1=O	LAP4 TOR yeast 193 | LAP4-GFP pick2 inactive | MEP2-GFP pick2 inactive | RPL19A-GFP pick2 inactive | CIT2 GFP CP2 inactive | AGP1 GFP CP2 inactive
CCCNC(=O)CCCN1C(=O)c2ccccc2Sc2ncccc21	none
CCn1c(=O)c([N+](=O)[O-])c(Cl)c2ccccc21	none | LAP4-GFP pick2 inactive | MEP2-GFP pick2 inactive | RPL19A-GFP pick2 inactive | CIT2 GFP CP2 inactive | AGP1 GFP CP2 inactive
CCN(CC(=O)Nc1c(F)cccc1F)C(=O)c1ccc(COc2ccccc2)o1	none
Cc1cccc(OCCCN2C(=O)C(=O)c3cc(C)ccc32)c1	none
CCCOc1ccc(C(=O)NNC(=S)NC(=O)CC)cc1	LAP4 TOR yeast 259 | Yeast autofluor inactive | s288c autofl DR inactive | TORC1 bypass inactive
CNc1nc(N)cc(Oc2cccc(Cl)c2)n1	none (no result: CIT2 TOR yeast, RPL19A TOR yeast, LAP4 TOR yeast, AGP1-GFP MLPCN, MEP2-GFP yeast) | TORC1 bypass inactive

Assay outcomes deposited in PubChem by NMMLSC.
